# Experimental data as given in PMC5540273 (PLoS ONE, 2017).
# “And” between values parts separate entries of the source, which are not always exact repeats. Identical values can stand only once.
# Test system: FER
# Conditions: concentration: 1 μM, replicates: in singlicate; 1 µM; n = 1
# 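Note: KINOMEscan kinase panel screen.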
row,SMILES,%Inh
1,NCCNS(=O)(=O)c1ccc(-c2ccnc3[nH]ccc23)cc1 [GSK977617],53% and 22%
2,CC(C)(CN)c1nc(-c2ccc(Cl)c(O)c2)c(-c2ccncc2)[nH]1.O=C(O)C(F)(F)F [SB-477794],12% and 31%
3,Cl.Cl.Cl.Fc1ccc(-c2ncn(C3CCNCC3)c2-c2ccnc(Nc3ccccc3)n2)cc1 [SB-238039],0% and 1%

# Same assay, conditions: concentration: 1 μM, replicates: in singlicate; n = 1
row,SMILES,%Inh [%]
1,N#Cc1c(N2CCOCC2)sc(-c2ccn[nH]2)c1-c1ccc(Cl)cc1,11
2,c1ccc(-c2cc(-c3c[nH]nc3-c3ccccn3)ccn2)cc1 [GW576604],13
3,O=C(NCCCN1CCOCC1)c1cccc(Nc2nccc(Nc3ccc(Oc4ccccc4)cc3)n2)c1 [GW663929],19
4,CCCCCc1nc2c(N)ncnc2n1CCCCC [SKF-97255],13
5,Cc1c(Cn2c(C)nn3c(=O)cc(N4CCOC(C)C4)nc23)cccc1C(F)(F)F (centres unmarked) [GSK2344444],25
6,O=C(NCCNc1ccnc(Nc2ccc(F)cc2)n1)c1cc2ccccc2s1 [GSK1379874],16
7,CC(C)Oc1ccc2c(-c3ccnc(Nc4ccc(N5CCN(C)CC5)cc4)n3)cnn2n1 [GW696155],22
8,COc1cc2c(cc1OCCN1CCN(C)CC1)ncc1c3ccc(C#N)cc3[nH]c21,3
9,CC(=O)Nc1ccc(COc2ccc(Nc3ccnc4cc(-c5ccccn5)ccc34)cc2)cc1.Cl [GW440148],0
10,CC(C)(C)n1cnc2c(N)ncnc21 [SKF-97359],45
11,CN(C1=C(c2ccccc2)C(=O)NC1=O)c1ccccc1 [SB-334860],19
12,Cl.Nc1ncnc2occ(-c3ccc(NC(=O)Nc4cc(C(F)(F)F)ccc4F)cc3)c12 [SB-707548],31
13,NS(=O)(=O)c1cccc(-c2ccc3nccc(-c4cccc(S(N)(=O)=O)c4)c3c2)c1 [GW867253],0
14,NS(=O)(=O)c1cccc(-c2ccc3ncc(N4CCOCC4)nc3c2)c1 [GSK1535721],3
15,COc1ccc(CNC(=O)NC2CCN(c3ccnc(Nc4ccc(OC)cc4)n3)C2)cc1 (centres unmarked) [GSK1379727],8
16,Cc1nnc(-c2ccc(C)c(-c3ccc(C(=O)Nc4ccc(NS(C)(=O)=O)cc4)cc3)c2)o1 [GW702865],4

row,SMILES,%Inh [%]
1,Cc1nnc(-c2ccc3occ(-c4ccc(C(C)O)cc4)c3c2)o1 (centres unmarked),0
2,[2H]C([2H])(c1cccc(C(F)(F)F)c1C)n1ccn2c(=O)nc(N3CCOCC3)cc12 [GSK2336394],33
3,NCC(NC(=O)c1cc(-c2cn[nH]c2)c(-c2ccnc3[nH]ccc23)s1)c1ccccc1.O=C(O)C(F)(F)F.O=C(O)C(F)(F)F (centres unmarked) [GSK1325775],0
4,O=C(NCCNc1ccnc(Nc2ccc(F)cc2)n1)Nc1ccccc1F [GSK1379880],11
5,COc1ccc(S(=O)(=O)NC2CCN(c3cc(C)nc(Nc4cccc(C#N)c4)n3)CC2)cc1.O=C(O)C(F)(F)F [GSK1653539],23
6,O=C1NC(=O)C(N2CCc3ccccc32)=C1c1cccc(Cl)c1 [SB-408010],0
7,O=c1cc(N2CCOCC2)nc2n(Cc3cccc(Cl)c3Cl)c(C3CC3)nn12 [GSK2358994],3
8,O=c1cc(N2CCOCC2)nc2n(Cc3cccc(F)c3)ccn12 [GSK2297430],24
9,CSc1ccc(-c2cc3ncnc(SCC(=O)O)c3s2)cc1,10
10,O=C(c1ccc(-c2cc(-c3c[nH]nc3-c3ccccn3)ccn2)cc1)N1CCOCC1 [GW812171],0
11,COc1ccc(Nc2nccc(N3CCC(NC(=O)Nc4cc(C)ccc4C)C3)n2)cc1 (centres unmarked) [GSK1379741],0
12,Fc1ccc(-c2nn3c(OCC(F)(F)F)cccc3c2-c2ccncc2)cc1 [GW514784],13
13,N#Cc1ccc(-c2cc(-c3c[nH]nc3-c3ccccn3)ccn2)cc1 [GW693028],7
14,COc1cc2ncn(-c3cc(OCc4sccc4Cl)c(C(N)=O)s3)c2cc1OC [GSK448459],10
15,NS(=O)(=O)CCc1cccc(Nc2nccc(-c3c(-c4cccc(NC(=O)c5c(F)cccc5F)c4)nn4ccccc34)n2)c1 [GSK336735],73
16,O=C(Nc1n[nH]c2cc(-c3cccc(F)c3)ccc12)C1CC1 [SB-735464],1
